Test results reported in PubChem BioAssay.
Inconclusive results are not listed. Activity calls are given as the source filed them. Unless noted, no cut-off is given here; in the data, nearly all actives have AC50 up to about 30 µM.

Tests used:
[1] = viability loss in pontine glioma line – cell-based, SU-DIPG-XIII, MIPE4.0, CellTiter-Glo, qHTS, dose response (AID 1347061; cut-off not given, nearly all actives have AC50 up to about 37 µM;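 note: cells exposed to compound for 48 hours before readout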); conditions: CellTiter-Glo ATP luminescence
[2] = viability loss in pontine glioma line – cell-based, JHH-DIPG-1, MIPE4.0, CellTiter-Glo, qHTS, dose response (AID 1347062; cut-off not given, nearly all actives have AC50 up to about 27 µM;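 for AC50: cells exposed to compound for two days before readout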); conditions: JHH-DIPG-1 viability, CellTiter-Glo ATP luminescence
[3] = viability loss in pontine glioma line – cell-based, SU-DIPG-IV, MIPE4.0, CellTiter-Glo, qHTS, dose response (AID 1347063); conditions: CellTiter-Glo ATP luminescence;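 note: compound exposure lasted 48 hours before the viability readout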
[4] = viability loss in pontine glioma line – cell-based, SU-DIPG-XIII, MIPE5.0, CellTiter-Glo, qHTS, dose response (AID 1347064; cut-off not given, nearly all actives have AC50 up to about 23 µM;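 for AC50: cells exposed to compound for 48 hours before the viability read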); conditions: CellTiter-Glo ATP luminescence
[5] = viability loss in pontine glioma line – cell-based, SU-DIPG-XXV, MIPE5.0, CellTiter-Glo, qHTS, dose response (AID 1347065; cut-off not given, nearly all actives have AC50 up to about 26 µM;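 note: cells exposed to compound for 48 hours before ATP readout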); conditions: CellTiter-Glo ATP luminescence
[6] = growth inhibition of DIPG cells – cell-based, MIPE4.0 library, CellTiter-Glo luminescence, qHTS (AID 1347066); conditions: SU-DIPG-VI viability, CellTiter-Glo ATP luminescence;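 note: cells exposed to compound for 48 hours before readout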
[7] = growth inhibition of DIPG cells – cell-based, MIPE5.0 library, qHTS (AID 1347068; cut-off not given, nearly all actives have IC50 up to about 30 µM;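 for IC50: cells exposed to compound for 48 hours before viability readout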); conditions: SU-DIPG-XXV viability
[8] = viability loss in pontine glioma line – cell-based, SU-DIPG-XVII, MIPE5.0, CellTiter-Glo, qHTS, dose response (AID 1347060; cut-off not given, nearly all actives have AC50 up to about 26 µM;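 for AC50: cells exposed to compound for 48 hours before viability readout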); conditions: CellTiter-Glo ATP luminescence
[9] = viability loss with induced miR-34 in A549 – imaging, A549 dox-inducible miR-34, nuclei and caspase counts, primary screen (AID 1347080;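 active = compounds whose cell count with miR-34 switched on is under 0.7 times the count with it off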); conditions: A549 miR-34 inducible, Hoechst nuclei count, 48 h
[10] = MELAS cybrid and Rieske KO viability enhancers – cell-based, MELAS cybrids, Rieske KO mouse fibroblasts, CellTiter-Glo, primary screen (AID 1508586;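 active = mean z-score across replicates of 1.96 or higher in either the MELAS or the Rieske mutant cell line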;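 note: z relative to plate mean and SD of compound and empty wells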); conditions: low glucose
[11] = JHH-DIPG-1 glioma cell viability, MIPE5.0 library, CellTiter-Glo luminescence, qHTS (AID 1347067; cut-off not given, nearly all actives have AC50 up to about 26 µM;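 note: cells exposed to compound for 48 hours before readout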); conditions: JHH-DIPG-1 glioma viability, CellTiter-Glo ATP luminescence
[12] = stronger effect = lower value, cell number ratio, induced over uninduced
[13] = measured here: relative caspase fold change +Dox/-Dox
[14] = measured here: total cells with miR-34 induction, stronger effect = lower value
[15] = measured here: total cells without miR-34 induction
[16] = MELAS cybrid survival, CellTiter-Glo 48 h, stronger effect = higher value
[17] = Rieske KO mouse fibroblast survival, CellTiter-Glo 72 h

With `CC(C)NC[C@@H](C(=O)N1CCN(c2ncnc3c2[C@H](C)C[C@H]3O)CC1)c1ccc(Cl)cc1` as the compound, how does the AC50 [1] read?
Its AC50 is 11.8 µM (active).

And the AC50 [2]?
The AC50 was 23.5 µM (active).

What about the AC50 [3] of the same compound?
The AC50 was 7.43 µM (active).

And the AC50 [4]?
Its AC50 is 4.68 µM (active).

And the AC50 [5]?
Its AC50 is 5.25 µM (active).

What about the AC50 [6] of the same compound?
Its AC50 is 2.64 µM (active).

With `CNC(=O)c1ccc(-c2cnc3ncc(Cc4ccc5ncccc5c4)n3n2)cc1F` as the compound, how does the outcome [1] read?
Its outcome is “inactive”.

And the outcome [2]?
The outcome was “inactive”.

What about the outcome [3] of the same compound?
Its outcome is “inactive”.

And the outcome [4]?
The outcome was “inactive”.

And the outcome [5]?
The outcome was “inactive”.

What about the outcome [6] of the same compound?
The outcome was “inactive”.

And the outcome [7]?
Its outcome is “inactive”.

For `CCN(c1cc(-c2ccc(CN3CCOCC3)cc2)cc(C(=O)NCc2c(C)cc(C)[nH]c2=O)c1C)C1CCOCC1`, which outcome [8] is on record?
The outcome was “inactive”.

And the outcome [7]?
The outcome was “inactive”.

And the fold change [9, 12]?
The fold change was 0.946 (inactive).

And the fold change [9, 13]?
Its fold change is 0.487.

And the cell count [9, 14]?
The cell count was 7910.

What about the cell count [9, 15] of the same compound?
The cell count was 8360.

And the z-score [10, 16]?
Its z-score is -0.348 (inactive).

And the z-score [10, 17]?
Its z-score is -0.95.

What does the source list for `CNC(=O)[C@@H](NC(=O)[C@H](CC(C)C)[C@H](O)C(=O)NO)C(C)(C)C`?
AC50 [8]: 18.6 µM (active); outcome [7]: inactive

With `O=C(NCc1ccncc1)C12C[C@H]3C[C@@H](C1)CC(c1ccc(Cl)cc1)(C3)C2` as the compound, how does the AC50 [1] read?
Its AC50 is 14.8 µM (active).

Which AC50 [1] does the source give for `Nc1ncnc2c1c(-c1cccc(OCc3ccccc3)c1)cn2C1CC(CN2CCCC2)C1` (stereo not given) here?
The AC50 was 16.6 µM (active).

What about the AC50 [2] of the same compound?
Its AC50 is 20.9 µM (active).

And the AC50 [3]?
Its AC50 is 20.9 µM (active).

What about the AC50 [4] of the same compound?
Its AC50 is 1.18 µM (active).

What about the AC50 [5] of the same compound?
The AC50 was 0.934 µM (active).

What about the AC50 [6] of the same compound?
The AC50 was 1.18 µM (active).

What about the AC50 [11] of the same compound?
The AC50 was 18.6 µM (active).

What about the IC50 [7] of the same compound?
The IC50 was 4.68 µM (active).

And the fold change [9, 12]?
Its fold change is 1.06 (inactive).

And the fold change [9, 13]?
The fold change was 0.675.

What about the cell count [9, 14] of the same compound?
The cell count was 1510.

What about the cell count [9, 15] of the same compound?
The cell count was 1430.

And the z-score [10, 16]?
Its z-score is -0.449 (inactive).

What about the z-score [10, 17] of the same compound?
Its z-score is 0.635.

Which results are given for `CCCCN1CCC(CNC(=O)c2c3n(c4ccccc24)CCCO3)CC1`?
AC50 [1]: 6.62 µM (active); outcome [2]: inactive; AC50 [3]: 16.6 µM (active)

Which results are given for `COc1ccc(Cc2ccc(NC(N)=O)cc2)cc1-c1cccc(Cl)c1`?
outcome [1]: inactive; outcome [2]: inactive; outcome [3]: inactive; outcome [4]: inactive; outcome [5]: inactive; outcome [6]: inactive; outcome [11]: inactive

Which results are given for `O=[N+]([O-])c1ccc(Nc2ccccc2-c2ccccc2)c2nonc12`?
outcome [1]: inactive; outcome [2]: inactive; outcome [3]: inactive; AC50 [4]: 23.5 µM (active); AC50 [5]: 18.6 µM (active); AC50 [6]: 20.9 µM (active); AC50 [11]: 23.5 µM (active)
